Experimental data reported in PubChem BioAssay AID1259415 (National Center for Advancing Translational Sciences (NCATS), 2018).
Several values for one entry are separate records, joined by “and”; a condition that tells them apart may be missing. Equal entries are not always repeated. The campaign covered roughly 410,000 compounds. About 18,000 (4.4%) were called active. Inconclusive results (about 7%) are left out. This is one part of a sample in which actives are shown more often than they occur. Rule as the data show it: active = activity change below about -60%; inconclusive = no clear call, values can overlap the other calls; inactive = above about -39%.

test: qHTS Assay for inhibitors of the human cytomegalovirus (HCMV); conditions: HFF cells, HCMV-luciferase reporter, 72 h; at 57.5 µM; active compounds read low
Outline: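 Two compound doses tested in HFFs infected with HCMV-luciferase, MOI 1 PFU/cell, 72 h at 37C. Lysate luminescence read with OneGlo; data normalized against buffer-only and 10uM Salinomycin inhibitor controls.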
% is scaled to controls: 0 for no effect and ±100 for the full control effect.

Structure (SMILES)	activity change, negative = inhibition
[O-][N+]12CCCCC1CCCC2CO (stereo not given)	-29% (inactive)
CCOc1ccc(CNC(=O)c2cc(-c3ccc(Cl)s3)nc3ccccc23)cc1	1.58% (inactive)
OC[C@@H]1CN(C2CCCC2)C[C@H](n2cnc3c(NC4CCC4)ncnc32)O1	-6.08% (inactive)
C#CCOc1ccc(C2CC(=O)Nc3c2c(C)nn3-c2nc(C)cc(C)n2)cc1 (stereo not given)	-10.8% (inactive)
CCN1CCN(C(=O)C2CCN(S(=O)(=O)c3cc(Cl)ccc3Cl)CC2)CC1	10.9% (inactive)
O=C(c1ccc(Cl)cc1)N1N=C(c2ccccn2)CC1(O)C(F)(F)F (stereo not given)	-98.8% (active)
CN1CCN(/N=C/c2c[nH]c3ccccc23)CC1	41% (inactive)
COC(=O)[C@@]1(Sc2ccc(OC)cc2)CC(=O)N(c2ccc(OC)cc2C)[C@@H]1c1ccc(OC(C)C)c(OC)c1	10.7% (inactive)
O=C(NNC(=O)c1ccccc1O)c1ccccc1O	-97% (active)
CCN(C(=O)CSc1nc(N)cc(=O)[nH]1)C1CCS(=O)(=O)C1 (stereo not given)	-1.32% (inactive)
COC(=O)c1c(NC(=O)c2ccc(Cl)c(Cl)c2)sc2c1CCCC2	15% (inactive)
O=C1c2ccccc2C(Nc2ccc3c(c2)OCCO3)N1Cc1ccco1 (stereo not given)	-60.9% (active)
O=C(C1COc2ccccc2O1)N(Cc1cccnc1)c1nc2c(F)cc(F)cc2s1 (stereo not given)	0% (inactive)
CN(C1CCS(=O)(=O)C1)S(=O)(=O)c1ccc2ccccc2c1 (stereo not given)	-24.3% (inactive)
CCOC(=O)c1c(C)[nH]c(C)c1C(=O)COC(=O)/C=C/c1cccc([N+](=O)[O-])c1	-7.36% (inactive)
COc1ccc(CCN2C(=O)N(c3cccc(OC)c3)C(=O)C2CC(=O)Nc2ccccc2)cc1 (stereo not given)	30.6% (inactive)
COc1ccc(/C=C/C(=O)c2ccc(NS(=O)(=O)c3ccc(C)cc3)cc2)cc1O	-96.5% (active)
Cc1nc2sc3c(c2c(=O)n1NC(=O)CCl)CCCC3	-63.7% (active)
c1ccc2c(-c3nn4nnnc4c4ccccc34)cccc2c1	49.8% (inactive)
COc1ccc(S(=O)(=O)N2CCN(CC(=O)NCC3(N4CCOCC4)CCCCC3)CC2)cc1	-36.1% (inactive)
CC1=C(C(=O)N(C)C)CC(CC(=O)NCCc2ccccn2)C(=O)N1CCC1=CCCCC1 (stereo not given)	8.56% (inactive)
CSCC[C@H](NC(=O)N1CCn2c1nc1ccccc12)C(=O)NC1CCCCC1	-35.1% (inactive)
Cc1ccc(Nc2ccc3cc(S(=O)(=O)N4CCCCC4)ccc3n2)cc1F	-90.2% (active)
CCCCC12CN3CC(C)(CN(C1)C3c1ccc(O)c(OC)c1)C2=O (stereo not given)	4.32% (inactive)
CCOc1ccc(CCNC(=O)c2cc3c(=O)n(C)c4ccccc4c3n2C)cc1	-15.3% (inactive)
COCCNC(=O)c1cccc(-c2nc3c(NC4CCCCC4)nccc3[nH]2)c1	-4.46% (inactive)
O=C(Nc1cc(Cl)cc(Cl)c1)c1ccc2c(c1)N(Cc1cccc(Cl)c1)C(=O)c1ccccc1S2=O (stereo not given)	16.5% (inactive)
CC(=O)c1ccc(N2CCN(C(=O)c3ccc4nc[nH]c4c3)CC2)cc1	-12% (inactive)

Structure (SMILES)	activity change, negative = inhibition
CCCCOc1ccc(NC(=O)c2cc3c(n(-c4ccc(Cl)cc4)c2=O)CCCC3=O)cc1	14.9% (inactive)
COc1cc(Cl)c(C)cc1NC(=O)COC(=O)c1cc(SC)ccc1Cl	4.92% (inactive)
Cc1ccc(C)c(CNC(=O)c2cc3ccccn3n2)c1	7.66% (inactive)
CCN(C(=O)COC(=O)c1cc(NS(=O)(=O)c2ccc(Cl)c([N+](=O)[O-])c2)ccc1O)C1CCCCC1	-23% (inactive)
CC(=O)Nc1cccc(-c2ccnc3c2CC(C)(C(=O)NCc2ccccc2)O3)c1 (stereo not given)	-79.4% (active)
Cc1cc(C)c(OCCN2CC(C)OC(C)C2)c(Br)c1 (stereo not given)	-20% (inactive)
COc1ccc(NC(=O)C2CCC(CNS(=O)(=O)c3csc(C(N)=O)c3)CC2)cc1OC (stereo not given)	-65.3% (active)
COC(=O)c1scc(-c2ccccc2)c1S(=O)(=O)Nc1ccccc1	-65.6% (active)
Cc1c(C(=O)OC(C)C)sc(NC(=O)c2cccnc2)c1C#N	4.66% (inactive)
O=C(O)c1ccc(CSc2nc3cccnc3n2Cc2cccc(F)c2)cc1	40.5% (inactive)
COc1ccc(CCNC(=O)COC(=O)Cc2ccccc2F)cc1	3.43% (inactive)
CC(=O)Nc1ccc(S(=O)(=O)N2CCC(C(=O)NC3CC3)CC2)cc1	6.71% (inactive)
CC1(c2cccc([N+](=O)[O-])c2)CC(C)(C)N(C(=O)c2ccccc2)c2ccccc21 (stereo not given)	-23.1% (inactive)
COc1ccc(C(=O)Nc2ccc3nc(N4CCCCC4)cc(C)c3c2)cc1OC	-31.4% (inactive) and -29.2% (inactive)
COc1ccc(-c2csc(C(O)c3cccc(Cl)c3)n2)cn1 (stereo not given)	-37.6% (inactive)
O=C(Nc1nnc(C2COc3ccccc3O2)o1)c1ccc(F)cc1 (stereo not given)	-81.3% (active)
CN1CCN(S(=O)(=O)c2cccc(C(=O)Nc3cccc(S(N)(=O)=O)c3)c2)CC1	-17.3% (inactive)
CC(=O)Nc1ccc(S(=O)(=O)N2CCn3cccc3C2C)cc1 (stereo not given)	36.8% (inactive)
O=C(CCc1ccccc1)NCc1ccc2c(c1)CCN2C(=O)c1ccccc1	-7.19% (inactive)
CCc1ccc(CNC(=O)c2cc3cc4ccc(OC)cc4nc3o2)cc1	-26.2% (inactive)
Cc1nc(NC(=O)C2CCCCC2)sc1C	62.5% (inactive)
C=CCNC(=O)COc1coc(CN2CCN(Cc3ccccc3)CC2)cc1=O	-9% (inactive)
COC(=O)Cn1cnc2scc(-c3ccc(C)c(C)c3)c2c1=O	-22.1% (inactive)
CCN(CCCNC(=O)c1ccc(Sc2ccc(C)cc2)c(NC(C)=O)c1)c1cccc(C)c1	-13.8% (inactive)
CCOC(=O)N1CCc2c(sc(NCc3cccc(F)c3)c2C(=O)Nc2ccccc2OCC)C1	30.2% (inactive)
COc1ccccc1-c1ccc([C@@H]2C[C@H]3[C@H](CON3C)CN2S(=O)(=O)c2cc(Cl)cc(Cl)c2)cc1	8.41% (inactive)
COc1ccc(NC(=O)c2ccco2)cc1NC(=O)COc1ccc(C)c(C)c1	23.1% (inactive)
